Results from the supplement of paper PMC10681739.

target: RUNX1 (UniProt Q01196); experiment: RUNX1 binding intensity (PBM fluorescence), RUNX1 alone (arbitrary fluorescence units); higher = stronger binding; conditions: RUNX1 concentration 2 nM; ETS1 concentration 0 nM
Description: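 Cooperative gcPBM on 36-bp genomic probes with neighbouring ETS1 and RUNX1 sites. Recombinant human RUNX1 (2 nM) was incubated alone or with ETS1 (25 nM) and detected with anti-RUNX1 antibody plus Alexa488 secondary. Values are medians over 4 replicate spots; the RUNX1+ETS1 data were normalised to the RUNX1-only data. The probes sit in constant array flanks that are not printed.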
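Also: Full-length recombinant human RUNX1 bound to double-stranded 36-bp genomic probes on a high-density microarray, scored as Alexa488 fluorescence per spot via anti-RUNX1 antibody, median of four replicate spots.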

RUNX1, sequence (Q01196 whole entry): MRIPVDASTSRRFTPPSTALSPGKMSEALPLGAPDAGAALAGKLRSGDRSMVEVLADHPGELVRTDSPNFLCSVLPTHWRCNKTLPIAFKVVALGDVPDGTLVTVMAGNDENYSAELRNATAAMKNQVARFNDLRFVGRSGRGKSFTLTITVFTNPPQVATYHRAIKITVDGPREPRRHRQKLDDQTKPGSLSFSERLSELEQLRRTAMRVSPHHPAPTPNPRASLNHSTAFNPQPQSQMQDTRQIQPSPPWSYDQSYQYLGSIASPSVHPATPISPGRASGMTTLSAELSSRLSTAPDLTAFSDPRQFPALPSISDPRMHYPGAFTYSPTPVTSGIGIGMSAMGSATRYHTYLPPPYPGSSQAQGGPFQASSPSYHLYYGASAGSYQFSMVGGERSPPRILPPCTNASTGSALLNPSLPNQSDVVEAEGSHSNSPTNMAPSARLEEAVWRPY

Sequence	RUNX1 binding intensity
ATCACTTGTTTCCGCCAGCAAACCACAGGTCCCCAG	1550
GAAGCGCTGGGCGGAAGTGGCTGTGGCTTTGCCCTT	735
TCTAGTTCTGGTTTCCGGACCGCATTCGGAACTAGA	786
AAAGTAGGTCCGGTCCGCGGGTGCGGTCGGGCATGC	686
GGGAACTGGGGAAGGGGATGTGGTAACCAGAACCAC	869
CCAAGCACTTCCTGCTGTTAGCTTTGTGGGCTGAGT	860
TTACAGGGGCCGGAAGTGGCCTGCGGGCGGAGAAGT	753
TACTTCTTCCTGGCAGAGACCGGGAGTGCGGTCCGC	745
CACCTCCTACTTCCCCCCGCTGATAACCACCAACCC	2990
TCTTTAAAACCCGGAAGTTCCTGTGGTTCATACGCT	978
TTGTCAGATGGCGAAGGAAACCGCGAAATTCGCCAT	1270
CCGCCACCGGAAGCGCCCTCCTAATCCCCGCAGCGC	978
GCTTCTGAGGAAGTGCGTTCTGTGGGTAGGTGGAGT	834
GGGGCCTCTGCTACTTCCTAGACCGCAAAATGGAGA	5260
TTCATTTCTACCTTCCTGTGGTCTTTTTGCCTCCGA	1860
CTGTCTGCTTCCCGTGGCCAGCCCTGACCGCGGCCC	1060
AAATGTGGCCGGATGCTCTGTGGGCGGGCGGCAGCT	700
TTCTTCACTTCCTTCTCTCCGTGGTTTCGCCATTAG	2260
GCATTGTGCTTCCGCTCGGGGAAAGACCGCTTACGG	851
CCCTTCGCTTCCGCTCCGCGTTCCCACAATGCAGTG	1600

Sequence	RUNX1 binding intensity
CCGCGCACCCGGAACTACCTCCCGACCCGCATCCCC	1290
GAGGCGTTTCCGCCTCCTTTTCGCGGTTGCCTTCTC	1060
GCTCAAGTACCGGAAAGGCCCGCAGAAAGAAGGGCA	748
CGACCGGAACCACTCTGAGGCGCTGCCGCAGACACC	919
GCGGGAAAAGGGAAGTTTGCGGGAGGTCAAATCCAC	867
GAGGACTTCCGGGTGCGTGTGATATCTGCGGGCCCG	703
GTGTGCGTGAGAAGAGGAAGTGGTTAGGAAGACACA	801
GTGCAGGGCCCGGAAGCTCAGTGTGGTTAAAGACAT	805
GGTCCGGATGTATAAAGCGCGGCCCCCTGCGGGGAG	732
TACAACTTGCAACGGAAACCACTTCAGGTTCATTAC	847
CAGAAACATCCCTCCTGCCGCCGCTTTGTGGTACCA	983
ACCGCCGGAAGTTTCTGCCGCGGCTTTGCGGGGACG	791
CCGCCGACACACTTCCGGCGGCCACCACAGGGTATT	795
AAAACAACTCCAGGATGTGGTTTTACTCAGAATGTA	928
AGAGTCTTTTTTCCTGAGCGTTTGCGGTTTTGACTT	10500
TCGCTTCCGGTGTCGGTTACAGACTGTGGTTGCCAT	906
GGGTGCAGACGGGAAGTTGCGGCTGCCAGCGAAGCT	741
TGGGGAGGCAGGAAACGGGCCTTGTGGTTGGGGGGT	770
CAGGTTGTTGAGGATGTGGAGAAACCGCAACCTCGT	3670
CTAAGCAGAGGCCGGAAGCGGTGGTTTTTAGCGGCT	677
